Compound activity deposited in PubChem BioAssay by National Center for Advancing Translational Sciences (NCATS).
Pf growth 96h – Primary qHTS for delayed death inhibitors of the malarial parasite plastid, 96 hour incubation. P. falciparum luciferase reporter growth, 96 h. actives 6.9% (n = 320,000). AID 504834, 2011. Potency, µM (series often up to 28.7 µM), hits mostly inhibitors
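Two-generation exposure (96 h) targets delayed-death phenotype. Reporter parasites carrying integrated firefly luciferase, in red cells at 2% hematocrit and 0.05% parasitemia final, kept at 37 C, 5% CO2; luminescence loss indicates inhibition.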
Cycloheximide cs – Cycloheximide Counterscreen for Small Molecule Inhibitors of Shiga Toxin | AID 2314, 2010 | actives 12% (n = 300,000) | max response, % | cell reporter, cycloheximide protein synthesis inhibition counterscreen; in the data active = max response mostly above about 13%, no sharp cut-off; inactive = mostly below about 14%; note: read at 38.3 µM for the half of the compounds with a filed dose
Pf growth 48h – Primary qHTS for delayed death inhibitors of the malarial parasite plastid, 48 hour incubation. P. falciparum luciferase growth in erythrocytes, 48 h. Potency, µM (series often up to 28.7 µM), actives largely listed as inhibitors. actives 5.9% (n = 310,000)
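Compounds are pin-transferred into medium, infected erythrocytes (2% hematocrit, 0.1% parasitemia final) are added, and plates sit one parasite generation at 37 C in 5% CO2. Detection reagent is then added and luminescence measured.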
HCV inh – qHTS Assay for Inhibitors of Hepatitis C Virus (HCV) | Huh7.5.1 HCVcc-Cre infection, luciferase reporter, 44 h | Potency, µM (doses to about 41.8 µM), actives largely listed as inhibitors | actives 3.4% (n = 340,000)
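Infectious HCV cell culture screen: compound-treated cells (1,000/well, pre-plated 4 h) are infected with HCVcc-Cre at roughly 0.5 moi and grown 44 h. Infection is quantified by luciferase signal after 15 min substrate incubation at room temperature.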
Shiga inhibitor – A qHTS for Small Molecule Inhibitors of Shiga Toxin; Vero cells, Shiga toxin protein synthesis inhibition reporter; inhibition, % at 38.7 µM; actives 9.2% (n = 290,000); in the data active = inhibition mostly above about 28%, no sharp cut-off; inactive = mostly below about 43%
HCMV inh – qHTS Assay for inhibitors of the human cytomegalovirus (HCMV). AID 1259415, 2018. HFF cells, HCMV-luciferase reporter, 72 h; hits give low values. activity change, negative = inhibition, % at 57.5 µM. actives 4.5% (n = 410,000); in the data active = activity change below about -60%; inconclusive = no clear call, values can overlap the other calls; inactive = above about -39%
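Human foreskin fibroblasts infected with luciferase-reporter HCMV at MOI 1 PFU/cell, compounds at two doses. Luciferase measured 72 h post infection; normalized to buffer-only basal and Salinomycin (10uM) controls.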
Of the large screens only hits and unclear results are named; the others gave an inactive call. Compounds with a hit are over-represented: about 21% of the library has one in this group of screens. Unless noted, calls come from the whole dose curve; as a rule, active = well fitted inhibition curve with a large enough effect; inconclusive = small, poorly fitted or top-dose-only effect, or another doubt; inactive = no such curve, though single readings can be large or run the other way.

O=C(Nc1ncc(Cc2cccc([N+](=O)[O-])c2)s1)c1ccco1	Cycloheximide cs 29, HCV inh inconclusive, Shiga inhibitor 102, HCMV inh -72
COc1cccc(N(C(=O)Cn2nnc(-c3cccs3)n2)C(C(=O)NC2CCCCC2)c2ccncc2)c1 (stereo not given)	Pf growth 96h inconclusive
Cc1cc(C)cc(NC(=O)/C(C#N)=C/c2cn(CC(=O)NCc3ccco3)c3ccccc23)c1	HCV inh inconclusive, HCMV inh -85
Cn1c(O)c(N=Nc2ccccc2)c2ccccc21	none
O=C(Nc1cccc(Cl)c1)OCCOc1ccccc1	Pf growth 96h inconclusive, Cycloheximide cs 56, Shiga inhibitor 75
Cc1ccc(CNC(=O)Nc2ccc(F)cc2)n1C	none
COc1ccc(NC(C)=O)cc1NC(=O)c1cccc(S(=O)(=O)N2CCN(Cc3ccccc3)CC2)c1	Pf growth 96h 3.7µM, Pf growth 48h inconclusive (no result: Cycloheximide cs, Shiga inhibitor)
COCCn1c(=O)[nH]c2cc(C(=O)Nc3ccc(OC)cc3)ccc2c1=O	none (no result: Pf growth 96h, Cycloheximide cs, Pf growth 48h, HCV inh, Shiga inhibitor)
CN(C1CCCCC1)C(CNS(=O)(=O)c1ccc(Cl)cc1)c1ccccc1 (stereo not given)	Pf growth 96h inconclusive, Pf growth 48h inconclusive
COc1ccc(CNC(=O)C(=O)NCC(c2ccco2)N2CCOCC2)cc1 (stereo not given)	Pf growth 96h 7.4µM
C[C@]12c3[nH]c4ccccc4c3CCN1C(=O)C(CC(=O)NCCC1=CCCCC1)C[C@@H]2C(=O)N1CCCCC1 (stereo not given in full)	none (no result: Pf growth 96h, Cycloheximide cs, Pf growth 48h, Shiga inhibitor)
CSCC[C@H](NC(=O)[C@H](Cc1ccccc1)n1c(=O)[nH]c2ccccc2c1=O)C(=O)NCC1CCC(C(=O)O)CC1 (stereo not given in full)	none
COc1ccc(/C=C(/NC(=O)c2ccccc2)c2nc3ccccc3[nH]2)cc1OC	Pf growth 96h inconclusive, Pf growth 48h inconclusive
CCCN(CC(=O)Nc1ccccc1C)C(=O)Cc1cccs1	Pf growth 96h inconclusive, Pf growth 48h inconclusive (no result: Cycloheximide cs, Shiga inhibitor)
O=C(Cc1ccc(Cl)cc1)Nc1ccc(Cl)cn1	Cycloheximide cs 44, Shiga inhibitor 67
O=C(CSCc1c(Cl)cccc1Cl)Nc1ccc2c(c1)OCCO2	Pf growth 96h 3.3µM, Cycloheximide cs 59, HCV inh inconclusive, Shiga inhibitor 76
CC(C)(C)C(=O)CSc1ncnc2sc3c(c12)CCC3	Cycloheximide cs 44, HCV inh inconclusive, Shiga inhibitor 67
Cc1ccc(NC(=O)CCC(=O)c2cccs2)cc1	Cycloheximide cs 16.3 (no result: Pf growth 48h)
COc1ccc(/C=N/NC(=O)c2cccnc2)cc1CN1CCc2ccccc2C1	Pf growth 96h 10.4µM, Pf growth 48h 10.4µM, HCV inh inconclusive
O=C(CSCc1ccc(Cl)cc1)Nc1cc([N+](=O)[O-])ccc1O	Pf growth 48h inconclusive, HCV inh 2.24µM, Shiga inhibitor 45.6
COc1ccc(NC(=O)C(C)Oc2ccc(/C(C)=N\O)cc2)cc1 (stereo not given)	Pf growth 48h inconclusive
CN(CCc1ccccn1)c1ncnc2[nH]ncc12	Shiga inhibitor 33
COc1ccc(-c2c(-c3ccc(OC)nc3)c3ccccc3n2C)cc1	HCV inh 22.4µM (no result: Pf growth 96h, Cycloheximide cs, Pf growth 48h, Shiga inhibitor)
COC(=O)c1ccc(NC(=O)CSc2nc(=O)[nH]c3c2CCCC3)cc1	none (no result: Pf growth 96h, Cycloheximide cs, Pf growth 48h, HCV inh, Shiga inhibitor)
CCC1(c2ccccc2)NC(=O)N(CC(=O)Nc2cc(Cl)ccc2N2CCN(C)CC2)C1=O (stereo not given)	Pf growth 96h inconclusive, Pf growth 48h 12µM, HCV inh inconclusive (no result: Cycloheximide cs, Shiga inhibitor)
COc1cc(NC(=O)c2c(C)oc3c2C2=NCCN2C=N3)cc(OC)c1OC	none (no result: Pf growth 96h, Cycloheximide cs, Pf growth 48h, HCV inh, Shiga inhibitor)
Cc1ccc(C)c(NC(=O)c2ccc3ccccc3n2)c1	Cycloheximide cs 30 (no result: Pf growth 48h)
CC[C@H]1OC(=O)[C@H](C)[C@@H](O[C@H]2C[C@@](C)(OC)[C@@H](O)[C@H](C)O2)[C@H](C)[C@@H](O[C@@H]2O[C@H](C)C[C@H](N(C)C)[C@H]2O)[C@](C)(O)C[C@@H](C)C(=O)[C@H](C)[C@@H](O)[C@]1(C)O	Pf growth 96h inconclusive
Cc1cc(NC(=O)CSc2nnc(-c3ccccc3Cl)o2)no1	HCV inh inconclusive, HCMV inh inconclusive
Cc1ccc(-c2c[nH]c(=S)n2-c2ccccc2)cc1	Pf growth 48h inconclusive
CCOC(=O)N1CCc2c(sc(NC(=O)CN(CC)CC)c2C#N)C1	none
Cc1nc(-c2cccc(NS(=O)(=O)c3cccc4ccccc34)c2)cs1	none (no result: Pf growth 96h)
O=C(Nc1ccc2c(c1)OCCO2)c1cc(F)c(F)cc1Cl	Cycloheximide cs 37, Shiga inhibitor 72
